Measurements published in the supplement of paper PMC12819154, “High-throughput peptide-centric local stability assay extends protein–ligand identification to membrane proteins, tissues and bacteria” (Nature Structural & Molecular Biology, 2025).

Compound: Nc1ncnc2c1ncn2[C@@H]1O[C@H](COP(=O)(O)OP(=O)(O)OP(=O)(O)O)[C@@H](O)[C@H]1O [adenosine 5'-triphosphate]
Assay: log2 fold change of tryptic peptide abundance, ligand vs vehicle (limited proteolysis) (log2 ratio); higher = more trypsin-susceptible (destabilized)
Conditions: ligand concentration: 5 mM; sample: E. coli desalted lysate; replicate design: treated before aliquoting
Experimental: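 HT-PELSA: desalted E. coli K-12 BW25113 lysate (with 12 mM MgCl2) incubated with 5 mM ATP (pH 7) or water for 30 min at 25 C, then a 4 min trypsin pulse at 22 C. Peptides were quantified by DIA-MS (4 replicates). Value is the peptide log2 fold change (treated/control); negative = stabilized. Scale: negative = ligand-stabilized region.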
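Also: lysate desalted by size exclusion to strip endogenous ATP, peptide intensities built from DIA-NN precursor signals, and peptides missing any value discarded before comparison.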

Target | log2 fold change
UniProt P03007 (peptide sequence: VTDSLAVAR, peptide start residue: 127) | 0.313
UniProt Q46927 (peptide sequence: QINPECR, peptide start residue: 95) | -2.51
UniProt P24193 (peptide sequence: AVVTSMAETAR, peptide start residue: 111) | -1.88
UniProt P0A9K7 (peptide sequence: HVGGDELDKLLAGK, peptide start residue: 224) | -0.493
UniProt P13009 (peptide sequence: DQVEDYAR, peptide start residue: 1198) | -1.27
UniProt P23839 (peptide sequence: YLETYFRLPEQFR, peptide start residue: 31) | 0.91
UniProt P21170 (peptide sequence: TLLTQFR, peptide start residue: 619) | 0.611
UniProt P23894 (peptide sequence: SVGGEVIEQPR, peptide start residue: 61) | 2.55
UniProt P00960 (peptide sequence: AVAEAYYASREALGFPMCNKDK, peptide start residue: 282) | 0.93
UniProt P76035 (peptide sequence: TIATFQAYLGHPVR, peptide start residue: 176) | 0.609
UniProt P39359 (peptide sequence: EGDLATAATLNKK, peptide start residue: 229) | -1.33
UniProt Q06065 (peptide sequence: FSSENQR, peptide start residue: 334) | -2.8
UniProt P0A9U1 (peptide sequence: LIASGTPDDLK, peptide start residue: 537) | -0.834
UniProt P22634 (peptide sequence: LVDSGAAIAR, peptide start residue: 224) | 0.312
UniProt P00893 (peptide sequence: HSQSYMQSLPDFVR, peptide start residue: 493) | 0.316
UniProt P77739 (peptide sequence: IGWQLELAAEK, peptide start residue: 152) | -0.651
UniProt P38097 (peptide sequence: VTVYEPQQAAAHSER, peptide start residue: 840) | -1.32
UniProt P77611 (peptide sequence: LFSAFRK, peptide start residue: 4) | 0.344
UniProt P45523 (peptide sequence: GTLIDGKEFDNSYTR, peptide start residue: 173) | 0.527
UniProt P19323 (peptide sequence: ELENVIER, peptide start residue: 600) | -0.833
UniProt P11454 (peptide sequence: IELGEIDR, peptide start residue: 867) | -1.19
UniProt P02925 (peptide sequence: IAGDYIAKK, peptide start residue: 136) | 1.27
UniProt P33570 (peptide sequence: AGKEEAHGAPLGEEEVALAR, peptide start residue: 254) | -0.289
UniProt P37005 (peptide sequence: IVDSQAHLEPATR, peptide start residue: 33) | -0.548
UniProt P17117 (peptide sequence: ESRPFILDYLHK, peptide start residue: 223) | 1.13
UniProt P00805 (peptide sequence: SVFDTLATAAK, peptide start residue: 274) | 0.366
UniProt P37689 (peptide sequence: LVAAIKSGK, peptide start residue: 383) | -2.15
UniProt P05804 (peptide sequence: DKNHPSVVMWSIANEPDTRPQGAR, peptide start residue: 399) | -0.737
